G9a block – G9a (human) methyltransferase inhibition. Q96KQ7. G9a H3K9 monomethylation, AlphaScreen, 2 h. Potency, µM (titrated, usually from 102 µM), for inactives: top-dose activity, negative = inhibition, actives largely listed as inhibitors. 8.8% of 350,000 active. AID 504332; note: potency is the fitted concentration of half-maximal effect; % is set by controls: 0 for no effect and ±100 for the full control effect; nearly all actives have a fitted effect of over 75% in size
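Enzyme 20 nM + cpd, 15 min RT; add b-H3K9 pep 500 nM / SAM 20 uM; 2 h RT; anti-H3K9me1 Ab 0.5 ug/mL + SA donor / anti-rabbit acceptor beads 20 ug/mL each, 10 min; AlphaScreen read.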
JMJD2A Tudor inh – JMJD2A Tudor domain (human) inhibition; AlphaScreen JMJD2A-Tudor / H3K4me3 peptide binding; Potency, µM (doses to about 114 µM), for inactives: at the highest dose activity change, negative = inhibition, actives largely listed as inhibitors; 4.4% of 390,000 active; AID 504339; note: potency is the fitted concentration of half-maximal effect; % is set by controls: 0 for no effect and ±100 for the full control effect; nearly all actives have a fitted effect of over 50% in size
BAZ2B inh – inhibitors of human BAZ2B bromodomain; AlphaScreen BAZ2B-H3K14Ac peptide displacement; Potency, µM (series often up to 114 µM), without a hit: at the highest dose activity change, negative = inhibition, usual class: inhibitors; 4.4% of 360,000 active; AID 504333; note: potency is the fitted concentration of half-maximal effect; % is set by controls: 0 for no effect and ±100 for the full control effect; nearly all actives have a fitted effect of over 60% in size
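Complex of BAZ2B and biotin-H3K14Ac (50 nM apiece) forms over 30 min at RT, then faces library compounds up to 110 uM for another 30 min; AlphaScreen beads added, 20 min dark incubation, luminescence read.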
HP1b binding inh – blocks HP1-beta chromodomain binding to methylated histone tails. P83916. AlphaScreen HP1-beta / biotin-H3K9me3 peptide binding. Potency, µM (highest dose often 114 µM), without a hit: at the top dose activity change, negative = inhibition, usual class: inhibitors. 0.56% of 390,000 active; note: potency is the fitted concentration of half-maximal effect; nearly all actives have a fitted effect of over 70% in size
Target sequence (P83916 whole entry, looked up): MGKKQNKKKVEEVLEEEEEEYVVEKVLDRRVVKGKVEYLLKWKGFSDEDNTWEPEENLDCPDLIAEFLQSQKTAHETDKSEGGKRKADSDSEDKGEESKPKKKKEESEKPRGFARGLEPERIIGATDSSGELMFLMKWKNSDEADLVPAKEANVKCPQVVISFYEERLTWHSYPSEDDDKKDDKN
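HP1-beta protein (50 nM final) preincubated 30 min at room temperature with biotinylated H3(1-18)K9me3 peptide (50 nM) in PBS pH 7.4, 0.01% Tween-20, then compound added for 30 min. AlphaScreen streptavidin donor/nickel chelate acceptor beads (10 ug/mL final), 30 min dark, luminescence read.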
PLK1 PBD inh – PLK1 (human) polo-box domain binding inhibition; Plk1 PBD binding of FITC phosphopeptide, fluorescence polarization; P53350; Potency, µM, without a hit: max response, negative = inhibition, hits mostly inhibitors; 2.8% of 360,000 active; AID 720504; note: potency is the fitted concentration of half-maximal effect; series mostly up to about 57 µM; % is set by controls: 0 for no effect and ±100 for the full control effect; nearly all actives have a fitted effect of over 65% in size
Target sequence (P53350 whole entry, looked up, the tested form may be a part): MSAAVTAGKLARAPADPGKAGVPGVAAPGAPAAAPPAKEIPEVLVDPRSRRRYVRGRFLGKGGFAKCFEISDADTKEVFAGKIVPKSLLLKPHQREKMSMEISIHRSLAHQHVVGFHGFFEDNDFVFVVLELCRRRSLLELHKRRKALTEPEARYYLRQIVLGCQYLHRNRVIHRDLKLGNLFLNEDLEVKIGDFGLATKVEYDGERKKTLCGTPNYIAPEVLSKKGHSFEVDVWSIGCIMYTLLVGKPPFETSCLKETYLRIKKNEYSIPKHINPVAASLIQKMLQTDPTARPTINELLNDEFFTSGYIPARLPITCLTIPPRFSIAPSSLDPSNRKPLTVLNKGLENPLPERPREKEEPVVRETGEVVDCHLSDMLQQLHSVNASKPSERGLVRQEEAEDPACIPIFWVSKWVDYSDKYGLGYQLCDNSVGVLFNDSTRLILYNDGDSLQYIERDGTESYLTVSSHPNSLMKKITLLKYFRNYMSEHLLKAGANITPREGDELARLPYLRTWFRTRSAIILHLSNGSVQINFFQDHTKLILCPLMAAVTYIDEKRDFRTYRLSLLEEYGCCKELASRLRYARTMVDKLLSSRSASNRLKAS
PI5P4Ka inh – inhibitors of human PI5P4K alpha; P48426; PI5P4Kalpha enzyme, ADP-Glo luminescence, 60 min; active compounds read low; max response, %; 1.2% of 330,000 active; active = max response of -50% or lower; inconclusive = between -30% and -50%; inactive = -30% or higher; note: value at the top dose of about 77 µM; % is set by controls: 0 for no effect and ±100 for the full control effect
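Luminescence from ADP-Glo served as readout of PI5P4Kalpha activity in a qHTS format. Reaction: enzyme, substrate, compound, ATP at 5 microM final, 60 min at RT.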
* hit, by the source's call; [ ] = another dose, or the depositor's remark. A selection: hits, their analogues and other compounds. The true share with any hit is near 12%. Unless noted, calls come from the whole dose curve; as a rule, active = well fitted curve in the direction sought with a large enough effect; inconclusive = small, poorly fitted or top-dose-only effect, or another doubt; inactive = no such curve, though single readings can be large; an effect the other way counts as inactive or inconclusive.

What do the screens show for `CC[n+]1ccc(C)c2cc(SC(F)(F)F)ccc21`?
G9a block: 7.94µM*; JMJD2A Tudor inh: -22.2%; BAZ2B inh: -16.9%; HP1b binding inh: 59.7%; PLK1 PBD inh: -3.3%; PI5P4Ka inh: -1.1

What do the screens show for `Cc1nn(C)c(C)c1/C=C1/SC(=S)NC1=O`?
G9a block: inconclusive; JMJD2A Tudor inh: -11.8%; BAZ2B inh: -8.7%; HP1b binding inh: 33.4%; PLK1 PBD inh: -7.1%; PI5P4Ka inh: -78.4*

Results for O=[S+]([O-])(c1ccc2c(c1)OCCO2)N1CCN([S+](=O)([O-])c2cc(Cl)ccc2F)CC1 ?
JMJD2A Tudor inh: -11.0%

How did CC1CCCCN1CC(O)COc1ccc(OCC(O)CN2CCCCC2C)cc1 (stereo not drawn) do in these assays?
JMJD2A Tudor inh: -7.2%; BAZ2B inh: 4.0%; HP1b binding inh: 18.6%; PLK1 PBD inh: -10.8%; PI5P4Ka inh: 8.7

How did Cc1cc(Br)ccc1OCCOCCN1CCCC1 do in these assays?
JMJD2A Tudor inh: 25.1µM*; BAZ2B inh: inconclusive; HP1b binding inh: 2.4%; PLK1 PBD inh: -5.0%; PI5P4Ka inh: -2.8

Results for CCn1cc(C(=O)O)c(=O)c2cc(F)c(N3CCN(C(=S)NC(=O)c4ccccc4F)CC3)cc21 ?
G9a block: inconclusive; JMJD2A Tudor inh: inconclusive; BAZ2B inh: inconclusive; HP1b binding inh: 7.1%; PLK1 PBD inh: -14.9%; PI5P4Ka inh: -9.1

How did Cc1cccc(C)c1NC(=O)/C(=C/c1ccco1)c1ccccc1 do in these assays?
G9a block: 31.6µM*; JMJD2A Tudor inh: -17.7%; BAZ2B inh: -37.1%; HP1b binding inh: 0.6%; PLK1 PBD inh: 0.1%; PI5P4Ka inh: 6.7

What do the screens show for `CC1=C(C(=O)Nc2ccccc2)C(c2ccc(Br)cc2)n2nc(CCCO)nc2N1` (stereo not drawn)?
G9a block: -7.7%[59 µM]; JMJD2A Tudor inh: 9.0%; BAZ2B inh: 3.9%; HP1b binding inh: 30.8%

Results for c1ccc(CCn2nnc3ccccc32)cc1 ?
JMJD2A Tudor inh: -3.7%[11.4 µM]; BAZ2B inh: 29.6%; HP1b binding inh: 15.5%; PLK1 PBD inh: 21.2µM*; PI5P4Ka inh: -2.8

How did Nc1nc(-c2cccc(NS(=O)(=O)c3ccccc3)c2)cs1 do in these assays?
G9a block: 44.7µM*; JMJD2A Tudor inh: inconclusive; BAZ2B inh: inconclusive; HP1b binding inh: -16.3%; PLK1 PBD inh: inconclusive

How did CN(C)S(=O)(=O)c1ccc(Cl)c(C(=O)Nc2ccccc2[N+](=O)[O-])c1 do in these assays?
G9a block: 2.8%[59 µM]; JMJD2A Tudor inh: -35.0%; BAZ2B inh: -9.5%; HP1b binding inh: -9.8%; PLK1 PBD inh: -12.3%; PI5P4Ka inh: 5.2

How did COC(=O)c1cccc(Nc2c(-c3cc(Br)ccc3O)nc3nc[nH]n23)c1 do in these assays?
G9a block: 17.1%[59 µM]; JMJD2A Tudor inh: inconclusive; BAZ2B inh: -28.7%; HP1b binding inh: 9.9%

Results for CCC(=O)Nc1ccc(NCc2ccc(-c3ccccc3)cc2)cc1 ?
G9a block: 25.1µM*; JMJD2A Tudor inh: inconclusive; BAZ2B inh: -26.8%; HP1b binding inh: 4.3%; PLK1 PBD inh: 5.6%; PI5P4Ka inh: -9.1

Results for NC(=O)CSc1nc2c(sc(=S)n2-c2ccccc2)c(=O)[nH]1 ?
G9a block: inconclusive; JMJD2A Tudor inh: -9.2%; BAZ2B inh: -1.1%; HP1b binding inh: 23.3%; PLK1 PBD inh: -8.0%; PI5P4Ka inh: -11.3

What do the screens show for `CC1C(C#N)=C(SCC(N)=O)NC2=C1C(=O)CC(C)(C)C2` (stereo not drawn)?
G9a block: -43.7%; JMJD2A Tudor inh: inconclusive; BAZ2B inh: 10.1%; HP1b binding inh: 3.4%; PLK1 PBD inh: 26.7µM*; PI5P4Ka inh: -6.0

Results for Nc1nc(SCc2cccc([N+](=O)[O-])c2)n[nH]1 ?
G9a block: -7.4%; JMJD2A Tudor inh: -7.6%; BAZ2B inh: 0.3%; HP1b binding inh: 18.9%; PLK1 PBD inh: -9.4%; PI5P4Ka inh: 3.3

Results for COC(=O)c1c(C)sc(-c2c(-c3ccc4c(c3)OCCO4)[nH]c3c2c(=O)n(C)c(=O)n3C)c1O ?
G9a block: -1.9%[59 µM]; JMJD2A Tudor inh: -23.5%; BAZ2B inh: -13.5%; HP1b binding inh: 3.3%

What do the screens show for `Fc1cccc(-n2ncc3c2ncn2nc(COc4ccc(Cl)cc4)nc32)c1`?
G9a block: 12.0%[59 µM]; JMJD2A Tudor inh: 0.7%; BAZ2B inh: 4.7%; HP1b binding inh: 45.6%

What do the screens show for `CCOC(=O)Cn1c(=O)oc2cc(S(=O)(=O)Nc3cc(OCC)ccc3OCC)ccc21`?
G9a block: -7.0%[59 µM]; JMJD2A Tudor inh: -22.4%; BAZ2B inh: 3.1%; HP1b binding inh: 12.2%; PLK1 PBD inh: 2.7%

How did CCC(C)NC(=O)/C(=C/c1ccco1)c1ccccc1 (stereo not drawn) do in these assays?
G9a block: -48.8%[12.7 µM]; JMJD2A Tudor inh: -6.0%; BAZ2B inh: -36.9%; HP1b binding inh: 28.0%; PLK1 PBD inh: -6.1%; PI5P4Ka inh: -13.2

What do the screens show for `CCN(CC)CCN(C(=O)c1ccc2c(c1)OCCO2)c1nc2ccc(C)cc2s1`?
G9a block: 79.4µM*; JMJD2A Tudor inh: inconclusive; BAZ2B inh: 35.5µM*; HP1b binding inh: 18.1%; PLK1 PBD inh: -1.3%; PI5P4Ka inh: -1.0

What do the screens show for `O=C(O)CCCNC(=O)CC1S/C(=N/N=C/c2ccccc2O)NC1=O` (stereo not drawn)?
G9a block: 0.5%; JMJD2A Tudor inh: -23.1%; BAZ2B inh: 50.1µM*; HP1b binding inh: 31.1%; PLK1 PBD inh: -9.3%; PI5P4Ka inh: inconclusive

How did O=C(CSc1nnc(-c2cccnc2)s1)Nc1ccc(C(=O)O)cc1 do in these assays?
G9a block: 14.1µM*; JMJD2A Tudor inh: -24.5%; BAZ2B inh: -11.9%; HP1b binding inh: 16.2%; PLK1 PBD inh: -8.0%; PI5P4Ka inh: -0.8

Results for CC(=O)Nc1ccc(-n2c(CCC(=O)O)ccc2-c2ccc(Br)cc2)cc1 ?
G9a block: inconclusive; JMJD2A Tudor inh: -24.9%; BAZ2B inh: inconclusive; HP1b binding inh: -16.7%

How did COc1cccc(N2CCN(c3ccc4nnc(CCC(=O)Nc5ccccn5)n4n3)CC2)c1 do in these assays?
G9a block: 4.0%; JMJD2A Tudor inh: -35.9%; BAZ2B inh: inconclusive; HP1b binding inh: 21.3%; PLK1 PBD inh: -1.6%; PI5P4Ka inh: 2.1

Assay outcomes from PubChem BioAssay.
